This is an account of results in the OligoGym collection.

Targets include BCL7A; C11orf49; C15orf54; C16orf55; C15orf58; C17orf103; C17orf71; C1QL1; C1orf106; C1orf115; C1orf109; C1orf114.
Assay in all cases: pooled miR-30 sensor sort-seq; sequence = guide strand
What all share (conditions): shRNA
Further: reference of the scale not given here.

TAGTAGTTCTGTTCGCACCCAA registered a sensor-assay potency score (higher = more potent) with BCL7A of 0.392.
For the sequence TTCTCCAACAGGCCACAGCGGT, in the assay with C11orf49, the sensor-assay potency score (higher = more potent) was -1.61.
On to TAACACTAGGGTAAACCCCTGG, for which, in the assay with C11orf49, the sensor-assay potency score (higher = more potent) was -0.37.
For TATACTTATTCTCACATCCTTT, the sensor-assay potency score (higher = more potent) with C15orf54 is -0.462.
As for TTCACCTTCTTGAAGAACCTGC, the sensor-assay potency score (higher = more potent) with C15orf54 is 0.924.
Turning to TTATAGGCGTCTGCTGTACTGG, in the assay with C16orf55, the sensor-assay potency score (higher = more potent) is -0.778.
For the sequence TAGTATAATAAAGTTATGCTAC, the sensor-assay potency score (higher = more potent) with C15orf54 is -0.835.
In turn, AACATTGAAAGCTTCACCGTCC displayed a sensor-assay potency score (higher = more potent) with C15orf58 of 0.994.
Still for that read-out and setting: the value for TGAAGTTGAACTGTACAGGGTC was 0.667.
With ATCTGGGACCTCGGTGTGCTGC, the sensor-assay potency score (higher = more potent) in the assay with C17orf103 is -1.85.
In the case of TTATTTGAAAGGGACATCTGTT, in the assay with C15orf54, the sensor-assay potency score (higher = more potent) was -0.498.
With TATTTGAACATATAAGATGTTA, the sensor-assay potency score (higher = more potent) with C15orf54 is -0.68.
Consider TTCAAGATCAAACTAGGCCATG, for which, in the assay with C15orf54, the sensor-assay potency score (higher = more potent) is -1.17.
Still for that read-out and setting: the figure for TTCTGTAGGCACTACATTCTGG is -0.0345.
ATTGAAAGCTTCACCGTCCTTT showed a sensor-assay potency score (higher = more potent) with C15orf58 of 0.575.
For TTCTCCTTGACGTACTTCTGGA, in the assay with C17orf103, the sensor-assay potency score (higher = more potent) is -0.93.
Regarding TCTCCTTAGATTTTGGAACTGA, the sensor-assay potency score (higher = more potent) with C16orf55 was -0.0429.
TAGATTTTGGAACTGAATAGGT: the sensor-assay potency score (higher = more potent) with C16orf55 was -0.346.
AACAACAACAAGAATATCCTGC: in the assay with C15orf54, the sensor-assay potency score (higher = more potent) stood at 0.568.
TTTTGGAACTGAATAGGTGGAT: the sensor-assay potency score (higher = more potent) with C16orf55 was -0.336.
With TCTCCTTGACGTACTTCTGGAT, the sensor-assay potency score (higher = more potent) with C17orf103 is -0.358.
In the case of TGGACTTTTGCTTTACATCAGG, the sensor-assay potency score (higher = more potent) with C16orf55 was -1.63.
As to ATCTTGTTGAAGTTGAACTGTA, the sensor-assay potency score (higher = more potent) with C15orf58 was -0.903.
Regarding TTAAGCAATGAGCTCAATCTAG, in the assay with C15orf54, the sensor-assay potency score (higher = more potent) was -0.475.
With TGCCTGTACGTCTTCTGCCTGG, in the assay with C15orf58, the sensor-assay potency score (higher = more potent) was -0.932.
Turning to TTCCTTTACATTTATAACCATT, in the assay with C15orf54, the sensor-assay potency score (higher = more potent) is -1.28.
Take TTTGGAACTGAATAGGTGGATC: the sensor-assay potency score (higher = more potent) with C16orf55 is -0.304.
Still for that read-out and setting: the figure for TAGGCGTCTGCTGTACTGGGGT is 0.489.
Regarding TCTTCTTGCAGCAGAGTCCCAG, the sensor-assay potency score (higher = more potent) with C15orf58 was -0.775.
As for TCATAGAGCAGGACGGCCCGGT, the sensor-assay potency score (higher = more potent) with C17orf103 is -0.156.
Consider TTCAGTTTGTGACTTTTGCTGG, for which the sensor-assay potency score (higher = more potent) with C15orf54 was found to be 0.098.
Turning to TTGAGCCGGACAGTGAACTGGC, the sensor-assay potency score (higher = more potent) with C17orf103 was -0.109.
Regarding TGTCAGGCTGCTGAAGTCCTGG, in the assay with C15orf58, the sensor-assay potency score (higher = more potent) was -0.843.
Regarding TTAGATTTTGGAACTGAATAGG, the sensor-assay potency score (higher = more potent) with C16orf55 was -0.116.
As to TTCTCTGCTGGTCACTCCCGCT, the sensor-assay potency score (higher = more potent) in the assay with C16orf55 is -1.51.
TGTACCAGCAGGTGAGATGGGC: in the assay with C17orf103, the sensor-assay potency score (higher = more potent) is -0.507.
In the case of ACGTACTTCTGGATGTACCAGC, the sensor-assay potency score (higher = more potent) with C17orf103 is -1.62.
In the case of TTACATCAGGTTTCTCTTCCAG, the sensor-assay potency score (higher = more potent) in the assay with C16orf55 came to 0.199.
TTATCAAGGACTCCAAGTCAGG: the sensor-assay potency score (higher = more potent) with C15orf58 was -1.43.
Sequence TTGAAAGGGACATCTGTTGGAT registered a sensor-assay potency score (higher = more potent) with C15orf54 of 0.0555.
As to TCTTGTTGAAGTTGAACTGTAC, the sensor-assay potency score (higher = more potent) in the assay with C15orf58 came out at 0.172.
Turning to TTCTCCATCAACTTCTCCTTAG, the sensor-assay potency score (higher = more potent) with C16orf55 was -0.561.
Take TTTGGGTCTGTAGCTCCCGTAG: the sensor-assay potency score (higher = more potent) with C15orf58 is -1.43.
Sequence TTGAAGTTGAACTGTACAGGGT came in with a sensor-assay potency score (higher = more potent) with C15orf58 of 0.153.
For the sequence TTCCTGGGAATGCTTCTCCATC, the sensor-assay potency score (higher = more potent) with C16orf55 is -1.49.
TACTTGACCATGAACTTCTGGA yielded a sensor-assay potency score (higher = more potent) in the assay with C17orf71 of 0.427.
Regarding TTGCACGTAAACTTGCCGCTGG, the sensor-assay potency score (higher = more potent) with C1QL1 was 0.439.
On to TCTAGCAAGACAATACACCACC, for which the sensor-assay potency score (higher = more potent) with C1orf106 is -0.714.
Take TTCTCCTCCAGGCACAGCCGAC: the sensor-assay potency score (higher = more potent) with C1orf106 is -1.78.
TACTTCTTCAGCTTCCTCCGGT came in with a sensor-assay potency score (higher = more potent) in the assay with C1orf115 of 0.808.
Sequence TTATTAATAATAGTTATCTGGT registered a sensor-assay potency score (higher = more potent) with C1orf109 of 0.0251.
For TATGTATCGATGATAGCACGTT, the sensor-assay potency score (higher = more potent) with C1orf109 was found to be 0.283.
Turning to TAGTAGTGTCTTCTAGTGGAGG, the sensor-assay potency score (higher = more potent) with C1orf114 is -0.965.
In the case of TTCTGCTGCACACCCACACTGC, in the assay with C1orf115, the sensor-assay potency score (higher = more potent) was -0.976.
Turning to TAGAACCAGAGCACAGAGCGTT, the sensor-assay potency score (higher = more potent) with C1orf106 is -0.706.
TATTGAAGTATTTAGCACTAAA: the sensor-assay potency score (higher = more potent) with C1orf106 is -0.989.
For the sequence TTTTCCATCTCTCTCTACCAGT, the sensor-assay potency score (higher = more potent) with C1orf114 was -0.549.
On to ATCTTGTACAAGATCCTGGTGT, for which the sensor-assay potency score (higher = more potent) in the assay with C1orf109 was -0.231.
Turning to TTCAGGTACAAAGACTTGCACA, the sensor-assay potency score (higher = more potent) in the assay with C1orf106 is -0.854.
With TTCTTTCATCTGCTCTTCGTGC, in the assay with C1orf114, the sensor-assay potency score (higher = more potent) was -0.834.
